From ChEMBL document CHEMBL3988442, “University of Dundee, Small-Polar-MMV Screening Library” (2021) come the findings set out here.

For some of these results: Results with a measured potency or affinity are listed apart.

Holding throughout (design): scale not given: direction of the effect not stated beside the values
The target of assay [1] is Protein translocase subunit SecA (Escherichia coli (strain K12)) (UniProt P10408). Briefly: Assay to Identify E. coli SecA ATPase Inhibitors. It is filed as functional. The settings on record: 30 µM.
In assay [2] the target is T1, Ubiquitin-activating enzyme e1, putative (Leishmania donovani (strain BPK282A1)) (UniProt E9BSI1).
T1 sequence (whole entry): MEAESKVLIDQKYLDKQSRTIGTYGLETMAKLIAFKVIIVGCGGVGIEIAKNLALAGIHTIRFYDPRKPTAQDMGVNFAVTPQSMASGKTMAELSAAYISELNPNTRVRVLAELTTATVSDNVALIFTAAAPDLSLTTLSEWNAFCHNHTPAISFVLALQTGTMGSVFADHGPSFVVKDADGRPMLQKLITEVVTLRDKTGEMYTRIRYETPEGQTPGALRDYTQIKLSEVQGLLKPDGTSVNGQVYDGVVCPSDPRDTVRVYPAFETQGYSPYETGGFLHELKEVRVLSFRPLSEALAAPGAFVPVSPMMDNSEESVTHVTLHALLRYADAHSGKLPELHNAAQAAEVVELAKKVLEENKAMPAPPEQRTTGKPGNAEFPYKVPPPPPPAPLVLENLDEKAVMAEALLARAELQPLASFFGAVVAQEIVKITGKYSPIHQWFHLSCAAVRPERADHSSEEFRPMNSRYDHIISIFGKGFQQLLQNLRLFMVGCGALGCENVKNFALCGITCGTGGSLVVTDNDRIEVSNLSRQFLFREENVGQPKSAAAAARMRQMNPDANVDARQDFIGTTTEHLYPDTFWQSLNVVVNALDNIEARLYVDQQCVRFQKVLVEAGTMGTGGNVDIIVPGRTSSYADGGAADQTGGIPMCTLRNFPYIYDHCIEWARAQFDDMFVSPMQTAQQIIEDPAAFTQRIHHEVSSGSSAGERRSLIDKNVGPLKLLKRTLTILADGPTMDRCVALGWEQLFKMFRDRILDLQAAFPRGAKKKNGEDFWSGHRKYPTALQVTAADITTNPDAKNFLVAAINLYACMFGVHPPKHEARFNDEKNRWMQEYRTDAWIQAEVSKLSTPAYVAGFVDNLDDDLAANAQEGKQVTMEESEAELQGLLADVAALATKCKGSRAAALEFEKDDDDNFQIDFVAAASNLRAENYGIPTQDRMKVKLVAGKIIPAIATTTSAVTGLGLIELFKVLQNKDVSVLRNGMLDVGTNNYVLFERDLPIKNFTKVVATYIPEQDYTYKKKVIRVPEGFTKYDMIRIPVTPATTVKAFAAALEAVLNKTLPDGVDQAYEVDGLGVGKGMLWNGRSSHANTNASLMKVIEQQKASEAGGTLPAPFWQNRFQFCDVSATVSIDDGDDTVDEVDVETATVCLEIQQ
Briefly: Leishmania donovani Ubiquitin Activating Enzyme (LdE1). In kind it is functional. The settings on record: 30 µM.

The target of assay [3] is AMP-activated protein kinase, AMPK (Homo sapiens) (UniProt P54646+O43741+P54619+Q9UGJ0+Q9Y478+Q13131+Q9UGI9). Briefly: AMP-dependent Kinase enzyme assay. An in vitro enzyme assay that detects ADP turnover that is directly proportional to AMPK activity. This uses naive AMPK that is activated during the assay with MK-8722. In kind it is functional. The conditions noted are these: 30 µM.

The target of assay [4] is Sialic acid-binding Ig-like lectin 9 (Homo sapiens) (UniProt Q9Y336). Briefly: Hs-Siglec9 ALPHAscreen SOP 20170721. The settings on record: 10 µM.
The subject of a further assay is Trypanosoma cruzi. Briefly: Trypanosoma cruzi phosphomannomutase and mannose-1-phosphate guanylyltransferase assay. The settings on record: 10 µM. It is filed as functional.
Assay [5] addresses T2, Arginase-2, mitochondrial (Homo sapiens) (UniProt P78540).
T2 sequence (whole entry): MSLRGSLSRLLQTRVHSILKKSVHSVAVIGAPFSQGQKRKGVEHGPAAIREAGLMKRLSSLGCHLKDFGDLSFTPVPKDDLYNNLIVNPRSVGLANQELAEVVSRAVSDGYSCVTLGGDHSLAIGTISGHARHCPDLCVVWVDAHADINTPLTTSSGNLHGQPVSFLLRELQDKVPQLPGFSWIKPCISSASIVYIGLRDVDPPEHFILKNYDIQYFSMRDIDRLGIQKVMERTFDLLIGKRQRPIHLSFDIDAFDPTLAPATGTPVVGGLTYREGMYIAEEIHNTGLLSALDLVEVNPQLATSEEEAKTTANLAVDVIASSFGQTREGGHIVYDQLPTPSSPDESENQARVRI
Briefly: in vitro enzyme assay to detect the production of urea directly proportional to the activity of Arginase II. Note: in the data most compounds retested in dose-response had high values. It is filed as functional. The settings on record: 33.3 µM.

For assay [6], the target named is T3, Proteasome subunit beta (Trypanosoma cruzi) (UniProt O96673).
T3 sequence (whole entry): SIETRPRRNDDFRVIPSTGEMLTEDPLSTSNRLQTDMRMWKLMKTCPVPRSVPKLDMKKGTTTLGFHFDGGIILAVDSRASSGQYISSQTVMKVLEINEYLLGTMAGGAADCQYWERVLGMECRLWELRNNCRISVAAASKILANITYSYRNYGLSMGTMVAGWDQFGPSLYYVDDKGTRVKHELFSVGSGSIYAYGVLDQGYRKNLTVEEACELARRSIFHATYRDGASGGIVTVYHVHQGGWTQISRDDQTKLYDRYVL
Briefly: Trypanosoma cruzi proteasome chymotrypsin-like activity (TcProtChymo) assay. Note: in the data most compounds retested in dose-response had high values. In kind it is functional. The conditions noted are these: 9.37 µM.

The species entered for a further assay is Homo sapiens. Briefly: To identify inhibition of the IFN signalling (Jak-Stat) pathway via expression of an eGFP reporter gene under the control of an IFN-stimulated response element (ISRE) containing MxA promoter. It is filed as functional. The conditions noted are these: 30 µM.
Assay [7] has as its target T4, Tyrosyl-tRNA synthetase, putative (Trypanosoma cruzi (strain CL Brener)) (UniProt Q4DSP6).
T4 sequence (whole entry): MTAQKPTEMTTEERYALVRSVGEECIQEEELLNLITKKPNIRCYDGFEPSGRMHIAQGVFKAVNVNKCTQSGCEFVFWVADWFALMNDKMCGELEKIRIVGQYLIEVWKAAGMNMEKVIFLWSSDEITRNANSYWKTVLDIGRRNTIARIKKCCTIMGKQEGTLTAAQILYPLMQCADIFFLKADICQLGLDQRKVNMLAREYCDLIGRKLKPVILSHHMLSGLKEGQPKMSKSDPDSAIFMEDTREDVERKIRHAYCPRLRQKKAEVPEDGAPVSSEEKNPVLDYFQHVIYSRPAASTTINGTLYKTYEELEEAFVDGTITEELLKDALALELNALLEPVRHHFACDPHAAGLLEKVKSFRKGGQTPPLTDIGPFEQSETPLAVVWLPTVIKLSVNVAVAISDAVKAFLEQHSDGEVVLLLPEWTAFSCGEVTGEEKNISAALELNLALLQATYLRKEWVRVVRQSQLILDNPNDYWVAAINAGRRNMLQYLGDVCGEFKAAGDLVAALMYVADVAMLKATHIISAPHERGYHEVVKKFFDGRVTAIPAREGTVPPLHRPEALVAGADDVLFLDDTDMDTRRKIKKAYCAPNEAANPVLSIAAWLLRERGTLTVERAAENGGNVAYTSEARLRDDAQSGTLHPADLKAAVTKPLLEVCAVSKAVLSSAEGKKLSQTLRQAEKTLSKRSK
Briefly: Trypanosoma cruzi tyrosyl tRNA synthetase (TcYRS) _High Tyrosine SOP. Note: in the data most compounds retested in dose-response had high values. It is filed as functional. The settings on record: 30 µM.

Assay [8] deals with T4, Tyrosyl-tRNA synthetase, putative (Trypanosoma cruzi (strain CL Brener)). Briefly: Trypanosoma cruzi tyrosyl tRNA synthetase (TcYRS) SOP. It is filed as functional. The conditions noted are these: 30 µM.
Assay [9] addresses Chromo domain-containing protein 1 (Saccharomyces cerevisiae (strain ATCC 204508 / S288c) (Baker's yeast)) (UniProt P32657). Briefly: ScCHD-1 Enzyme Inhibition Assay. Note: in the data most compounds retested in dose-response had high values. The conditions noted are these: 30 µM. In kind it is functional.

Chain of Sialic acid-binding Ig-like lectin 9 (Homo sapiens) (Q9Y336 whole entry): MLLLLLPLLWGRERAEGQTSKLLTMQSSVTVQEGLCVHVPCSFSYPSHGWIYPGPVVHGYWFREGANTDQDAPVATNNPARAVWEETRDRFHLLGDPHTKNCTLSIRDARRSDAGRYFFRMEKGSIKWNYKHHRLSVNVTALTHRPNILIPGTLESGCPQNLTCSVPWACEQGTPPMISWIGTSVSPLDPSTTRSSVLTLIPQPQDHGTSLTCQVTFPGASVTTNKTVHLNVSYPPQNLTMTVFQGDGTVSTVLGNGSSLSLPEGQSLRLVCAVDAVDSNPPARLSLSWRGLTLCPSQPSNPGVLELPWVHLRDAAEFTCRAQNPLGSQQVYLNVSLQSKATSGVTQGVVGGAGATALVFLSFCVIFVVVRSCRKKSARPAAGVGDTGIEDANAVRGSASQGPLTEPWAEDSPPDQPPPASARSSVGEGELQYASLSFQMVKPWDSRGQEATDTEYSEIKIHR
Chain of Protein translocase subunit SecA (Escherichia coli (strain K12)) (P10408 whole entry): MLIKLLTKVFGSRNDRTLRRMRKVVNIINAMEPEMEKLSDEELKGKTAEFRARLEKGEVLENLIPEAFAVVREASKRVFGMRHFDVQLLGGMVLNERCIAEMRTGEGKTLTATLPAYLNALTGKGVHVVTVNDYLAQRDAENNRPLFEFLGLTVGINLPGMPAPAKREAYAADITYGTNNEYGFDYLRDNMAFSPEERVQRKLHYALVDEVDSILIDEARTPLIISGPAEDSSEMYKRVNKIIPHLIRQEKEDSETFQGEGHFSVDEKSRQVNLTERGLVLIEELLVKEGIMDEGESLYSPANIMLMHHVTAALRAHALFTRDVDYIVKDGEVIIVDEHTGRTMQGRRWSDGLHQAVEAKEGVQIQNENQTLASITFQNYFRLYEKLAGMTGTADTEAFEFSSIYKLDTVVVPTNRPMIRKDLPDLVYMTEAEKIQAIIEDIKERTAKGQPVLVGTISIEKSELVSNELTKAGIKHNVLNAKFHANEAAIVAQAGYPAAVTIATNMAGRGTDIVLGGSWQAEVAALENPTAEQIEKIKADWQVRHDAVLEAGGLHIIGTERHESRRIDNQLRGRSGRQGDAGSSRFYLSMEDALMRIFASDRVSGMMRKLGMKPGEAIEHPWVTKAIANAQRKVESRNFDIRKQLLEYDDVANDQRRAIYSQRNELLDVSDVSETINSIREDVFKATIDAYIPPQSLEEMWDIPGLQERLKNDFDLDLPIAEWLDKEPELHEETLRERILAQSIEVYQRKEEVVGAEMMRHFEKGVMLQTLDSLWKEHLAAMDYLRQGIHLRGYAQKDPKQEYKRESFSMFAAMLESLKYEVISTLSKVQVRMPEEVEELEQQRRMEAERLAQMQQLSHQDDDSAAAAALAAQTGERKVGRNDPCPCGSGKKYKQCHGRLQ
Chain of Chromo domain-containing protein 1 (Saccharomyces cerevisiae (strain ATCC 204508 / S288c) (Baker's yeast)) (P32657 whole entry, the tested form may be a part): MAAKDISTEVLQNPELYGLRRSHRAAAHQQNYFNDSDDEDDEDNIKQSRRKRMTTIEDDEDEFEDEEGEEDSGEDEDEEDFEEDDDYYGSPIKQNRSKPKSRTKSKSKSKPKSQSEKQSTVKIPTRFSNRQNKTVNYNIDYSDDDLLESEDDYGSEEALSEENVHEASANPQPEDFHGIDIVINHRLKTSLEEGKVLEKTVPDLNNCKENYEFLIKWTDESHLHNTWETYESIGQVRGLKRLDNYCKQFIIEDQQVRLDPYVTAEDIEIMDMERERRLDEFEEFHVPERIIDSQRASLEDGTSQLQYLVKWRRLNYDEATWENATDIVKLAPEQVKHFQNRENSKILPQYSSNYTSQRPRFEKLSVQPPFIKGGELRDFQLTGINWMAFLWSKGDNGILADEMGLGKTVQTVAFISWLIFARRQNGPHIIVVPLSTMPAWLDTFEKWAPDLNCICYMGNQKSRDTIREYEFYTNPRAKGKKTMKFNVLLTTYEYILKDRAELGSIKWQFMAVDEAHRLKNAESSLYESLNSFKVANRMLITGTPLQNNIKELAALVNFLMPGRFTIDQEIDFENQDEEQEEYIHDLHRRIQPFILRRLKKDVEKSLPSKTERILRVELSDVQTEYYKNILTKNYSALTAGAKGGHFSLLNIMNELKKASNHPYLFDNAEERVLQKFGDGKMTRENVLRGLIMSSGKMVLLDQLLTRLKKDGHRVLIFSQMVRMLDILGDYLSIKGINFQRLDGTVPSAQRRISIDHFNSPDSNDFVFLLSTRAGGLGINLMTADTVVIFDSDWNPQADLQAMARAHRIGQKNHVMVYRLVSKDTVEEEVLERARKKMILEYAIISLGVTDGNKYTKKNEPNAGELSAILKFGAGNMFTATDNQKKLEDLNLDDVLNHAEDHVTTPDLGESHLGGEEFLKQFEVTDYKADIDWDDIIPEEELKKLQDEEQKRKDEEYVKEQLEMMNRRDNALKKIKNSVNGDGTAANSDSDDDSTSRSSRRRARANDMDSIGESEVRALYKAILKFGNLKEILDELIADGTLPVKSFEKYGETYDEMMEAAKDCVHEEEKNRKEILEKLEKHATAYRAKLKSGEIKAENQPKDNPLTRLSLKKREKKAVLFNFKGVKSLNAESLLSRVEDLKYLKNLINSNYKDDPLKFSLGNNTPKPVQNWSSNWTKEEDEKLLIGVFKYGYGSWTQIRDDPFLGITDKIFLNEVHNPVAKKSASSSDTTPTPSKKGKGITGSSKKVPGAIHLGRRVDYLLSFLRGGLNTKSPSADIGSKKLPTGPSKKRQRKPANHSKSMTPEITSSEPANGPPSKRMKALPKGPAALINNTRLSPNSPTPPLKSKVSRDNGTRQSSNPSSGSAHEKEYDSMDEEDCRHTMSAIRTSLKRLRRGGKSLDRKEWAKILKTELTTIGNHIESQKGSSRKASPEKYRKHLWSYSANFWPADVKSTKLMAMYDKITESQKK

For the compound `Cc1ccc(N2CCCC3(COCCN(c4nccs4)C3)C2)nn1` (stereo unspecified), the Percent Effect was 0.955% in assay [1]; 0% in [2]; -4.27% in assay [3]; 3.78% in [4]; 1.79% in the assay with Trypanosoma cruzi; 1.2% in [5]. Moreover, the Percent Effect in [6] was 11.7%; in the assay listed under Homo sapiens, -6.58%; in assay [7], 5.21%; in assay [8] it was 3.7%; in assay [9], -1.92%.
Turning to `Cc1ccc(C(=O)N2CCC3(CC2)NC(=O)CC3c2ccccc2)cn1` (stereo unspecified), the Percent Effect in assay [1] was -2.54%; in [2], 2.67%; in assay [3] it was 3.38%; in assay [4] it was 7.94%; with Trypanosoma cruzi, 0.965%; in assay [5], -48.6%. Also, the Percent Effect in assay [6] was 7.35%; in the assay listed under Homo sapiens, -9.77%; in assay [7], 2.08%; in assay [8], 5%; in [9], -2.72%.
Consider `Cc1cnc(CN(C)C2CCN(CCc3ccccn3)CC2)cn1`, for which the Percent Effect was -1.96% in assay [1]; 13.5% in assay [2]; -8.24% in assay [3]; -5.72% in [4]; 5.48% with Trypanosoma cruzi; -3.88% in [5]. Moreover, the Percent Effect in assay [6] is 14.5%; in the assay listed under Homo sapiens, 13.7%; in assay [7], 7.92%; in [8], 15.8%; in [9], -6.34%.
`CCn1cc(NC(=O)C2CCN(CC(=O)N3CCOCC3)CC2)cn1`: the Percent Effect in [1] was -3.94%; in assay [2], 10.5%; in assay [3] it was -3.09%; in assay [4], 3.27%; in the assay on Trypanosoma cruzi, -4.01%; in [5], 1.8%. Besides, the Percent Effect in assay [6] came out at 3.98%; in the assay listed under Homo sapiens, 3.5%; in assay [7], 2.46%; in [8] it was 11.1%; in [9], 4.1%.
Consider `O=C(C1CCN(c2snc3ccccc23)CC1)N1CCCCCC1`, for which the Percent Effect in assay [1] was 1.1%; in assay [2], 24.1%; in assay [3], 2.83%; in assay [4], -3.46%; with Trypanosoma cruzi, -0.923%; in assay [5], -4.52%. In addition, the Percent Effect in assay [6] was 13.7%; in the assay listed under Homo sapiens it was 59.6%; in [7], 5.21%; in assay [8], 7.59%; in assay [9], -21.3%.
`CCN(C)c1ncnc2c1CCN(C(=O)c1ccno1)CC2`: the Percent Effect in [1] was -6.78%; in [2], 13.3%; in assay [3], 0.989%; in assay [4], 3.39%; with Trypanosoma cruzi it was -4.05%; in assay [5], -46.4%. In addition, the Percent Effect in assay [6] was 5.81%; in the assay filed under Homo sapiens, -5.04%; in [7], 4.17%; in assay [8], 7.5%; in assay [9] it was -5.33%.
In the case of `CCN(c1ccc(C(=O)NCCCN2CCOCC2)cc1)S(=O)(=O)CC`, the Percent Effect in assay [1] was -3.73%; in assay [2], 10.5%; in assay [3], -2.83%; in assay [4], -8.52%; with Trypanosoma cruzi, -6.33%; in assay [5], 2.37%. In addition, the Percent Effect was 15.8% in assay [6]; -2.55% in the assay filed under Homo sapiens; -1.06% in assay [7]; -2.6% in assay [8]; -5.76% in assay [9].
Consider `CC(C)[C@H](NC(=O)NC1CCS(=O)(=O)C1)C(=O)Nc1cccnc1` (stereo partly specified), for which the Percent Effect in [1] is 1.55%; in assay [2] it was 9.33%; in [3] it was -0.824%; in [4], -4.96%; in the assay with Trypanosoma cruzi, -3.34%; in assay [5], -8.28%. Also, the Percent Effect in assay [6] is 13.1%; in the assay filed under Homo sapiens, 17.4%; in [7], 3.17%; in assay [8], 12.8%; in assay [9], -7.36%.
Regarding `Cc1cccc(CN(Cc2ccc(C)o2)C2CC(C)(C)NC(C)(C)C2)n1`, the Percent Effect is -4.93% in assay [1]; 9.46% in assay [2]; 9.39% in assay [3]; -2.48% in assay [4]; -6.13% in the assay on Trypanosoma cruzi; -3.48% in [5]. Moreover, the Percent Effect is 10.8% in assay [6]; 1.42% in the assay listed under Homo sapiens; 3.23% in [7]; 3.9% in assay [8]; -0.669% in [9].
Take `O=S(=O)(CCN1CCOC(Cn2cncn2)C1)c1ccccc1` (stereo unspecified): the Percent Effect is -1.18% in [1]; 5.41% in [2]; -4.67% in assay [3]; 12.3% in assay [4]; 3.81% in the assay with Trypanosoma cruzi; 2.23% in assay [5]. Further, the Percent Effect was -0.0858% in assay [6]; -5.62% in the assay filed under Homo sapiens; 0% in assay [7]; 3.7% in assay [8]; -11.6% in assay [9].
Turning to `NC(=O)CCOc1nc(-c2ccccc2Cl)no1`, the Percent Effect in assay [1] is -6.94%; in assay [2], 2.74%; in assay [3], -11.9%; in [4], 31.6%; in the assay with Trypanosoma cruzi, 8.23%; in [5], -1.82%. For the same compound, the Percent Effect in [6] was 8.87%; in the assay filed under Homo sapiens, -2.22%; in assay [7] it was 4.3%; in [8], 15%; in assay [9], -6.33%.
